According to PubChem BioAssay (EPA / NIEHS):
Calls of active or inactive are those of the source. How the source made its calls: active means hit-call score of the fitted dose curve at least 0.9, where 1 is the maximum; inactive means score below 0.9.

Tests used:
[1] = read-out: Tumor necrosis factor receptor superfamily member 6 (Homo sapiens) (UniProt P25445); assay: LTEA_HepaRG_FAS: Life Technologies and Expression Analysis (LTEA) Assay for Fas cell surface death receptor (FAS) using HepaRG (AID 2283447); conditions: mRNA level, 48 h; actives raise or lower the signal
Procedure, shortened: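 Differentiated HepaRG cells in serum-free induction medium were exposed 48 h to 8 half-log concentrations up to 100 uM in 0.5% DMSO, in duplicate. FAS mRNA was measured by qRT-PCR normalised to ACTB, GAPDH and POLR2A; bidirectional fit versus DMSO.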

[2] = read-out: Fatty acid synthase (Homo sapiens) (UniProt P49327); assay: LTEA_HepaRG_FASN: Life Technologies and Expression Analysis (LTEA) Assay for Fatty Acid Synthase (FASN) using HepaRG (AID 2283448); conditions: mRNA level, 48 h; actives raise or lower the signal
Procedure, shortened: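 Differentiated HepaRG cells in serum-free induction medium exposed 48 h in duplicate to eight half-log concentrations, top 100 uM, 0.5% DMSO. FASN mRNA by qRT-PCR normalised to ACTB, GAPDH, POLR2A; bidirectional fit versus DMSO.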

[3] = read-out: Cyclin D2 (CCND2), CCND2 (gene 894); assay: LTEA_HepaRG_CCND2: Life Technologies and Expression Analysis (LTEA) Assay for Cyclin D2 (CCND2) using HepaRG (AID 2283449); conditions: mRNA level, 48 h; actives raise or lower the signal;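 further: CCND2 transcript measured by TaqMan qRT-PCR and normalised to three housekeeping genes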
Procedure, shortened: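 Chemicals in 0.5% DMSO, eight half-log concentrations from 100 uM top, were applied in duplicate for 48 h to human HepaRG cells in serum-free induction medium. CCND2 mRNA by TaqMan qRT-PCR, normalised to ACTB/GAPDH/POLR2A; bidirectional fit versus DMSO.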

[4] = read-out: Cyclin Dependent Kinase Inhibitor 1A (CDKN1A), CDKN1A (gene 1026); assay: LTEA_HepaRG_CDKN1A: Life Technologies and Expression Analysis (LTEA) Assay for Cyclin Dependent Kinase Inhibitor 1A (CDKN1A) using HepaRG (AID 2283450); conditions: mRNA level, 48 h; actives raise or lower the signal
Procedure, shortened: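 HepaRG, 48 h dosing, 8-pt half-log series from 100 uM top, 0.5% DMSO vehicle, duplicates. Readout: TaqMan qRT-PCR of CDKN1A transcript, housekeeping-normalized (ACTB, GAPDH, POLR2A). Up/down curve fit relative to DMSO.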

[5] = read-out: Cyclin D1 (CCND1), CCND1 (gene 595); assay: LTEA_HepaRG_CCND1: Life Technologies and Expression Analysis (LTEA) Assay for Cyclin D1 (CCND1) using HepaRG (AID 2283451); conditions: mRNA level, 48 h; actives raise or lower the signal;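 on AC50: TaqMan qRT-PCR transcript level normalised to ACTB GAPDH and POLR2A housekeeping genes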
Procedure, shortened: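 qRT-PCR (Fluidigm 96.96 array) read-out of transcript level, housekeeping-normalized (ACTB/GAPDH/POLR2A). HepaRG cells, 48 h chemical exposure, 8-point half-log series from 100 uM, 0.5% DMSO vehicle; gain or loss relative to DMSO baseline.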

[6] = read-out: catalase (CAT), CAT (gene 847); assay: LTEA_HepaRG_CAT: Life Technologies and Expression Analysis (LTEA) Assay for catalase (CAT) using HepaRG (AID 2283452); conditions: mRNA level, 48 h; actives raise or lower the signal
Procedure, shortened: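 HepaRG cells in serum-free induction medium, 0.5% DMSO vehicle, exposed 48 h in duplicate over 8 half-log concentrations from 100 uM. CAT mRNA measured by qRT-PCR, normalized to ACTB, GAPDH, POLR2A; bidirectional fit versus DMSO.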

[7] = read-out: flavin-containing dimethylaniline monooxygenases 3 (FMO3), FMO3 (gene 2328); assay: LTEA_HepaRG_FMO3: Life Technologies and Expression Analysis (LTEA) Assay for flavin-containing dimethylaniline monooxygenases 3 (FMO3) using HepaRG (AID 2283453); conditions: mRNA level, 48 h; actives raise or lower the signal
Procedure, shortened: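 Differentiated HepaRG cells in serum-free induction medium, exposed 48 h in duplicate to 8 half-log concentrations up to 100 uM in 0.5% DMSO. FMO3 mRNA by qRT-PCR, normalized to ACTB, GAPDH, POLR2A; bidirectional fit vs DMSO.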

[8] = read-out: Cytochrome P450 (CYP1A1), CYP1A1 (gene 1543); assay: LTEA_HepaRG_CYP1A1: Life Technologies and Expression Analysis (LTEA) Assay for Cytochrome P450 (CYP1A1) using HepaRG (AID 2283454); conditions: mRNA level, 48 h; actives raise or lower the signal
Procedure, shortened: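 qRT-PCR read-out: CYP1A1 transcript normalized to three housekeeping genes, fitted bidirectionally against 0.5% DMSO vehicle baseline. Human HepaRG cells, 48 h chemical exposure, 8-point half-log series topping at 100 uM.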

[9] = read-out: CFLAR gene, CFLAR (gene 8837); assay: LTEA_HepaRG_CFLAR: Life Technologies and Expression Analysis (LTEA) Assay for CFLAR gene using HepaRG (AID 2283455); conditions: mRNA level, 48 h; actives raise or lower the signal
Procedure, shortened: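 Differentiated HepaRG cells in serum-free induction medium were exposed 48 h in duplicate to eight half-log concentrations up to 100 uM in 0.5% DMSO; mRNA measured by TaqMan qRT-PCR, normalized to ACTB, GAPDH, POLR2A; bidirectional fitting versus DMSO.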

[10] = read-out: Forkhead box O1 (FOXO1), FOXO1 (gene 2308); assay: LTEA_HepaRG_FOXO1: Life Technologies and Expression Analysis (LTEA) Assay for Forkhead box O1 (FOXO1) using HepaRG (AID 2283456); conditions: mRNA level, 48 h; actives raise or lower the signal
Procedure, shortened: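 Differentiated HepaRG cells, in serum-free induction medium with 0.5% DMSO, exposed 48 h in duplicate to 8-point half-log series from 100 uM. FOXO1 mRNA measured by TaqMan qRT-PCR, normalized to ACTB, GAPDH, POLR2A; bidirectional fit versus DMSO.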

[11] = read-out: growth arrest and DNA damage 45 (GADD45A), GADD45A (gene 1647); assay: LTEA_HepaRG_GADD45A: Life Technologies and Expression Analysis (LTEA) Assay for growth arrest and DNA damage 45 (GADD45A) using HepaRG (AID 2283458); conditions: mRNA level, 48 h; actives raise or lower the signal
Procedure, shortened: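 Differentiated HepaRG cells exposed 48 h in serum-free induction medium to 8 concentrations, top 100 uM in half-log steps, 0.5% DMSO. GADD45A mRNA quantified by qRT-PCR, normalized to ACTB, GAPDH and POLR2A; bidirectional fit versus DMSO.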

[12] = read-out: Forkhead box O3 (FOXO3), FOXO3 (gene 2309); assay: LTEA_HepaRG_FOXO3: Life Technologies and Expression Analysis (LTEA) Assay for Forkhead box O3 (FOXO3) using HepaRG (AID 2283459); conditions: mRNA level, 48 h; actives raise or lower the signal
Procedure, shortened: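 Differentiated human HepaRG cells, 48 h post-plating, exposed in duplicate for 48 h in serum-free induction medium; 8-point half-log series from 100 uM in 0.5% DMSO. FOXO3 mRNA by TaqMan qRT-PCR, normalized to ACTB/GAPDH/POLR2A; bidirectional fit versus DMSO.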

[13] = read-out: ABC Transporter (ABCB1), ABCB1 (gene 5243); assay: LTEA_HepaRG_ABCB1: Life Technologies and Expression Analysis (LTEA) Assay for ABC Transporter (ABCB1) using HepaRG (AID 2283460); conditions: mRNA level, 48 h; actives raise or lower the signal
Procedure, shortened: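 HepaRG cells exposed in duplicate for 48 h in serum-free induction medium to eight half-log concentrations up to 100 uM in 0.5% DMSO. ABCB1 mRNA quantified by qRT-PCR, normalised to ACTB, GAPDH and POLR2A; fitted bidirectionally versus DMSO.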

[14] = read-out: ABC Transporter (ABCC3), ABCC3 (gene 8714); assay: LTEA_HepaRG_ABCC3: Life Technologies and Expression Analysis (LTEA) Assay for ABC Transporter (ABCC3) using HepaRG (AID 2283462); conditions: mRNA level, 48 h; actives raise or lower the signal
Procedure, shortened: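 qRT-PCR read-out of ABCC3 transcript, normalized to three housekeeping genes (ACTB, GAPDH, POLR2A), after 48 h chemical exposure of human HepaRG cells. Eight half-log concentrations, highest 100 uM, in 0.5% DMSO; gain or loss fitted relative to DMSO baseline.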

[15] = read-out: ABC Transporter (ABCB11), ABCB11 (gene 8647); assay: LTEA_HepaRG_ABCB11: Life Technologies and Expression Analysis (LTEA) Assay for ABC Transporter (ABCB11) using HepaRG (AID 2283463); conditions: mRNA level, 48 h; actives raise or lower the signal
Procedure, shortened: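 Differentiated human HepaRG cells in serum-free induction medium, dosed in duplicate for 48 h. Eight-point half-log series from 100 uM in 0.5% DMSO; ABCB11 mRNA by qRT-PCR, normalized to ACTB, GAPDH, POLR2A, fitted bidirectionally versus DMSO.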

[16] = read-out: ABC Transporter (ABCC2), ABCC2 (gene 1244); assay: LTEA_HepaRG_ABCC2: Life Technologies and Expression Analysis (LTEA) Assay for ABC Transporter (ABCC2) using HepaRG (AID 2283464); conditions: mRNA level, 48 h; actives raise or lower the signal
Procedure, shortened: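 qRT-PCR (TaqMan, Fluidigm array) read-out of ABCC2 mRNA, normalized to three housekeeping genes. Differentiated HepaRG cells were treated 48 h in serum-free induction medium with 8-point half-log series from 100 uM in 0.5% DMSO; curves fitted bidirectionally relative to DMSO.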

[17] = read-out: Broad substrate specificity ATP-binding cassette transporter ABCG2 (Homo sapiens) (UniProt Q9UNQ0); assay: LTEA_HepaRG_ABCG2: Life Technologies and Expression Analysis (LTEA) Assay for ABC Transporter (ABCG2) using HepaRG (AID 2283465); conditions: mRNA level, 48 h; actives raise or lower the signal
Procedure, shortened: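 Differentiated HepaRG cells were exposed for 48 h in serum-free induction medium to 8 half-log concentrations, top 100 uM, in 0.5% DMSO. ABCG2 mRNA was measured by qRT-PCR, normalized to ACTB, GAPDH and POLR2A, with bidirectional fitting versus DMSO.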

[18] = read-out: ATP-citrate lyase (ACLY), ACLY (gene 47); assay: LTEA_HepaRG_ACLY: Life Technologies and Expression Analysis (LTEA) Assay for ATP-citrate lyase (ACLY) using HepaRG (AID 2283466); conditions: mRNA level, 48 h; actives raise or lower the signal
Procedure, shortened: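 Differentiated HepaRG cells exposed 48 h in serum-free induction medium to eight half-log concentrations up to 100 uM in 0.5% DMSO, duplicates. Transcript measured by Fluidigm TaqMan qRT-PCR, normalized to ACTB, GAPDH, POLR2A; bidirectional fit versus DMSO.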

[19] = read-out: growth arrest and DNA damage 45 (GADD45B), GADD45B (gene 4616); assay: LTEA_HepaRG_GADD45B: Life Technologies and Expression Analysis (LTEA) Assay for growth arrest and DNA damage 45 (GADD45B) using HepaRG (AID 2283461); conditions: mRNA level, 48 h; actives raise or lower the signal
Procedure, shortened: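 qRT-PCR read-out (Fluidigm TaqMan, housekeeping-normalized) of mRNA change in human HepaRG cells after 48 h chemical exposure; 8-point curve, top 100 uM, half-log steps, 0.5% DMSO vehicle; gain or loss fitted relative to DMSO baseline.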

[20] = CEETOX_H295R_TESTO: CeeTox H295R High-throughput Steroidogenesis Assay for Testosterone (TESTO) (AID 2283457); conditions: actives raise or lower the signal;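 further: cells exposed to chemicals for 48 h before medium collection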
Procedure, shortened: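 Readout: testosterone quantified by HPLC-MS/MS (C18, ESI positive) after MTBE liquid-liquid extraction of culture medium. Cells were H295R, 48 h chemical exposure per OECD 456 with modifications. Gain or loss of signal fitted relative to DMSO.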

Measured: AC50

Chain of Fatty acid synthase (Homo sapiens) (P49327 whole entry, looked up): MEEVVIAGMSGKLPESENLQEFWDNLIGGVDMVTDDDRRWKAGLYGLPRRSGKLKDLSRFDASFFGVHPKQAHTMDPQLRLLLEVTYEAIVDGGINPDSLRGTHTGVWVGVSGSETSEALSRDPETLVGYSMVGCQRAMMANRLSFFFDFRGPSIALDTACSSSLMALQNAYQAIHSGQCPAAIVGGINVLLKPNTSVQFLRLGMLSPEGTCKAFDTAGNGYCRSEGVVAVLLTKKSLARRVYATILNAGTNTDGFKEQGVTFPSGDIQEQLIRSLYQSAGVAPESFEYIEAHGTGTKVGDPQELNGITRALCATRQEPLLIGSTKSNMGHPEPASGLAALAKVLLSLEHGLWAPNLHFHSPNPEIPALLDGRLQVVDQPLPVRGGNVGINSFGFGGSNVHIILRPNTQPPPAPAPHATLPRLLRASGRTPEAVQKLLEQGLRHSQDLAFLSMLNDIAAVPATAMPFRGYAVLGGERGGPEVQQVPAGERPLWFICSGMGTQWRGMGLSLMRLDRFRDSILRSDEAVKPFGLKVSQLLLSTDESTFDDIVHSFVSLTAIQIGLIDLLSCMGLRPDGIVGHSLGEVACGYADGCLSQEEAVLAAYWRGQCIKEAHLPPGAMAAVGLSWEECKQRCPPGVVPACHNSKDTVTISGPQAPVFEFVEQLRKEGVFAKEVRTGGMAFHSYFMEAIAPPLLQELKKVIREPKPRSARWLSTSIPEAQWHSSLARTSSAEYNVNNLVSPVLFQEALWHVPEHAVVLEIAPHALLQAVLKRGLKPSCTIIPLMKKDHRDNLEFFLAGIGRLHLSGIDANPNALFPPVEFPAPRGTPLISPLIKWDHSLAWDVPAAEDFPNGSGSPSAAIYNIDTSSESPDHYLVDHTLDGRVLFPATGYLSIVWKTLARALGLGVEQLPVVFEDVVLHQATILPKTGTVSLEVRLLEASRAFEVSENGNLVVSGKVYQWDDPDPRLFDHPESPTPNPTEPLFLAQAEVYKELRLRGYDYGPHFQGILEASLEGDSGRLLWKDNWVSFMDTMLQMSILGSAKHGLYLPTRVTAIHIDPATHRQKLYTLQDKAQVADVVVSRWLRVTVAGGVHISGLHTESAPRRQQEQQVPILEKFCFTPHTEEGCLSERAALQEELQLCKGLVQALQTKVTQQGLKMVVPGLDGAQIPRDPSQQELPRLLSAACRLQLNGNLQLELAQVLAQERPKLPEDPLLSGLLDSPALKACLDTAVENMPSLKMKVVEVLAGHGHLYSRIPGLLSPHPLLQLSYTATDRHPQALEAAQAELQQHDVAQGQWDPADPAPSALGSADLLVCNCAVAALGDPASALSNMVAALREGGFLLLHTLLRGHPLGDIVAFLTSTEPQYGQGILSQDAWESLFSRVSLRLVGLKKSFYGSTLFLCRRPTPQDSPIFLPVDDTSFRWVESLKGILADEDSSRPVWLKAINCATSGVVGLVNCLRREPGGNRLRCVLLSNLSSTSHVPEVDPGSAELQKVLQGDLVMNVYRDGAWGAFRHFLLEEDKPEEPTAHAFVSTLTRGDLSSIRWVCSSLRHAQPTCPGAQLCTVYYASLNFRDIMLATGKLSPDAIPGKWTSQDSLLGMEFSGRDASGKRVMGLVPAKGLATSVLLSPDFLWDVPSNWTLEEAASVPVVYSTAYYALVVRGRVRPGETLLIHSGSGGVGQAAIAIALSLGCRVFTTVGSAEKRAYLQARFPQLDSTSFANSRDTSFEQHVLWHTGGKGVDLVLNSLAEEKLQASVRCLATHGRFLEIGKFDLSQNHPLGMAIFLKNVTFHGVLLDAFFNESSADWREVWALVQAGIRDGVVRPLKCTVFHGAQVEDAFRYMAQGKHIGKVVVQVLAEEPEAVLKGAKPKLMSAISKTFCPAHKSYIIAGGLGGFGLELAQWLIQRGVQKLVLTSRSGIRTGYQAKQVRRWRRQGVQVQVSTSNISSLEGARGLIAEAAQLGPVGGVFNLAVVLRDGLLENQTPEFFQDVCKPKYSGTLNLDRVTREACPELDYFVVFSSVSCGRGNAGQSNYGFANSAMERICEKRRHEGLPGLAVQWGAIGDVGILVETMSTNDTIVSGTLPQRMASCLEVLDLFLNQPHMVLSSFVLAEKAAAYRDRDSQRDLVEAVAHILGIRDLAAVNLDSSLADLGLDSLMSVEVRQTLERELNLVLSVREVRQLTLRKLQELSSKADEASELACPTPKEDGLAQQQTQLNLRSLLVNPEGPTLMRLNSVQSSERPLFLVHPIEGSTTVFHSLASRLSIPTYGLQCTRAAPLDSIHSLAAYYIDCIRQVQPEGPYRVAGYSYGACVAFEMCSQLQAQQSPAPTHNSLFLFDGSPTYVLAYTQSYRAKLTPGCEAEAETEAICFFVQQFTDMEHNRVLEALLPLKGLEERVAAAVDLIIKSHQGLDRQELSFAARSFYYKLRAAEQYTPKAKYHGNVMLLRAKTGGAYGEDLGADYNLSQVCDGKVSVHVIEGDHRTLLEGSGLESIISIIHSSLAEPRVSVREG
Chain of Broad substrate specificity ATP-binding cassette transporter ABCG2 (Homo sapiens) (Q9UNQ0 whole entry, looked up): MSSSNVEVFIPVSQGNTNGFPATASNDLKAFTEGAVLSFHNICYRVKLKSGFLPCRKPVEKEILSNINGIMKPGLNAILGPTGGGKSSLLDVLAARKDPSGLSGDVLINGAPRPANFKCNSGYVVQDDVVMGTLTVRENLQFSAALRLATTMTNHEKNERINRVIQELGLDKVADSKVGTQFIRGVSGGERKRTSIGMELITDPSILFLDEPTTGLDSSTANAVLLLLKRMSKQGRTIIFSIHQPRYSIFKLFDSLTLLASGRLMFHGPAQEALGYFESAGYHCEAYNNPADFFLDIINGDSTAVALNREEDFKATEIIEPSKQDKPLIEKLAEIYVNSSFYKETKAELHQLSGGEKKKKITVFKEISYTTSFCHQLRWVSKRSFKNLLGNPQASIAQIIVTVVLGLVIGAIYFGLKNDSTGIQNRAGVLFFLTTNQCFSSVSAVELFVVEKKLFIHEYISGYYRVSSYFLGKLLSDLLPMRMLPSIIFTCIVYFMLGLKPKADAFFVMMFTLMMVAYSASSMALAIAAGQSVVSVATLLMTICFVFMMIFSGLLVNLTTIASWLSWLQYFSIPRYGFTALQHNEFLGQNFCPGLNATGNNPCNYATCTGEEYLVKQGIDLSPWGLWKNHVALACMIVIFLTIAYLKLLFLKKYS

CSc1nc(NC(C)C)nc(NC(C)C)n1
active: [6] 50 µM | [7] 35.9 µM | [8] 22.4 µM | [13] 3.25 µM | [15] 56.7 µM
not listed: [19] | [20]
inactive: all other assays above

CCCCSP(=O)(SCCCC)SCCCC
active: [8] 27.6 µM | [13] 50 µM | [15] 73.9 µM | [17] 50 µM
not listed: [19] | [20]
inactive: all other assays above

Cc1ccn2nc(S(=O)(=O)Nc3c(F)cccc3F)nc2n1
not listed: [19] | [20]
inactive: all other assays above

CCOP(=O)(SC(C)CC)N1CCSC1=O (stereo unspecified)
active: [16] 27.1 µM
not listed: [3] | [20]
inactive: all other assays above

N#CSCSC#N
active: [2] 64.6 µM | [6] 74.9 µM | [7] 83.2 µM | [8] 50 µM | [9] 75.2 µM | [10] 80.6 µM | [12] 84.9 µM | [15] 50 µM
not listed: [19] | [20]
inactive: all other assays above

CC(C)=CC1C(C(=O)OCN2C(=O)C3=C(CCCC3)C2=O)C1(C)C (stereo unspecified)
active: [8] 50 µM
not listed: [3] | [20]
inactive: all other assays above

COP(=O)(OC)C(O)C(Cl)(Cl)Cl (stereo unspecified)
active: [11] 0.12 µM
not listed: [3] | [8] | [19] | [20]
inactive: all other assays above

CCOP(=O)(OCC)Oc1cc(C)nc(C(C)C)n1
active: [8] 50.2 µM
not listed: [3] | [20]
inactive: all other assays above

CCC(=O)Nc1ccc(Cl)c(Cl)c1
active: [2] 30.8 µM | [5] 50 µM | [8] 32.1 µM | [20] 2.93 µM | [16] 50 µM
not listed: [3]
inactive: all other assays above
